We go through 99 compounds from PubChem BioAssay AID1566 (Sanford-Burnham Center for Chemical Genomics, 2009).

The campaign covered roughly 290,000 compounds. About 1,800 (0.62%) were called active. Many of the other results were omitted from the sample, so actives are more common in it than they were. Unmarked numbers belong to inactive results. Cut-off read from the data, not from the text of the source: active = inhibition above about 50%; inactive = the rest.

The nature of the assay: NOD2 signaling inhibitors, cell-based, luminescence, uHTS, HEK293 (AID 1566). As to conditions: HEK293 NOD2/NF-kB luciferase reporter, at 4 µM, stronger effect = higher value.
As to `COc1ccc(CC(=O)Nc2cccnc2)cc1`, the inhibition was -3%.

On to `COc1ccc(NC(=O)c2sc3nc(N4CCOCC4)c4c(c3c2N)CCCC4)c(OC)c1`, for which the inhibition was 30.8%.

As for `O=C(O)c1ccccc1C(=O)c1ccc(-c2ccccc2)cc1`, the inhibition was 64.3% (active).

On to `Nc1nnc(COc2ccccc2)s1`, for which the inhibition was -4.5%.

Regarding `Cc1cccc(Nc2nc(N)nc(CSC(=S)N3CCOCC3)n2)c1`, the inhibition was -21.1%.

For the compound `CC1CCN(S(=O)(=O)c2ccc(S(=O)(=O)N3CCCC3)cc2)CC1`, the inhibition was -1.3%.

In the case of `Cc1ccc(-c2csc(N3CCN(CCCn4c(C(F)(F)F)nc5ccccc54)CC3)n2)cc1`, the inhibition is 19.9%.

With `CC(C)(C#N)NC(=O)C(=O)c1c(-c2ccccc2)cc2ccccn12`, the inhibition was 5%.

Regarding `COc1ccc(CC(=O)Nc2ccc3c(c2)CCC3)cc1OC`, the inhibition was 53.3% (active).

For the compound `CC(=O)NNC(=S)NC(=O)c1cccc([N+](=O)[O-])c1`, the inhibition is 14.7%.

`CC(C)Cn1c(=O)c(C(=O)Nc2cnccn2)c(O)c2ccccc21`: the inhibition was 16.2%.

For `O=C(/C=C/c1ccccc1)NC(=S)NNC(=O)c1cnccn1`, the inhibition is 20.5%.

On to `COc1cccc(C(=O)O/N=C(\C)c2cnccn2)c1`, for which the inhibition is 4.6%.

As to `CCn1cc([N+](=O)[O-])c(C(=O)Nc2nc(-c3ccc(C)c(C)c3)c(C)s2)n1`, the inhibition is 13%.

On to `Cc1c(C(=O)N2CCN(c3ccccn3)CC2)sc2ncnc(N3CCOCC3)c12`, for which the inhibition was -1.8%.

As to `COC(=O)c1ccccc1NS(=O)(=O)c1ccc(NC(C)=O)cc1`, the inhibition was 1.9%.

With `Cc1ccc2nc(NC(=O)CCCc3nc4ccccc4s3)sc2c1`, the inhibition was -14.6%.

For `Cc1ccccc1OCC(=O)Nc1ccc(C(=O)Nc2ccccc2C(=O)O)cc1`, the inhibition was 33.3%.

Take `Cn1nnc2cc(C(=O)NCc3ccc4c(c3)OCO4)ccc21`: the inhibition is -37.1%.

For the compound `COc1ccc(CNC2CCSc3ccccc32)cc1OC` (centres undefined), the inhibition is 23.3%.

With `COc1ccccc1NC(=O)CSc1n[nH]c(-c2cccnc2)n1`, the inhibition is 8.6%.

As for `CCN1C(=O)/C(=C\c2ccc(-c3cccc(C(=O)OC)c3)o2)SC1=Nc1ccc(C(=O)O)cc1`, the inhibition is 4.2%.

As for `CNc1nnc(-c2cc3cc(Cl)ccc3oc2=O)s1`, the inhibition was 94.4% (active).

As for `CCC(=O)Nc1cccc2ccccc12`, the inhibition is 15.5%.

For the compound `CCCCCCN1C=CC(=C2C(=O)c3ccccc3C2=O)C=C1`, the inhibition was -6.6%.

As to `Cc1cccnc1NC(=O)CCNC(=O)c1ccccc1Cl`, the inhibition is -22.7%.

As to `CC(=O)c1cccc(NC(=O)C2C3CCC(C3)C2C(=O)O)c1` (centres undefined), the inhibition is 4.1%.

On to `O=C(NCCn1cccn1)c1ccc(OC2CCN(C(=O)C3CC3)CC2)cc1`, for which the inhibition is -27.2%.

In the case of `COC(=O)c1ccc(NC(=O)c2cccc(N3C(=O)C4C5C=CC(C6CC56)C4C3=O)c2)cc1` (centres undefined), the inhibition was 58.5% (active).

Regarding `COC(=O)CNc1nc(C2CC2)nc2c1nnn2Cc1ccccc1Cl`, the inhibition was 7.3%.

For the compound `Cc1cc(Cl)c(S(=O)(=O)N2CCCC2)cc1OCC(=O)NC1CCCCC1`, the inhibition is 32.3%.

Take `O=C(N/N=C/c1ccco1)c1ccc(NC(=O)c2ccccc2Cl)cc1`: the inhibition was -2.4%.

Take `O=C(CCS(=O)(=O)c1ccccc1)N1CCN(c2cccc(C(F)(F)F)c2)CC1`: the inhibition is 11.5%.

Take `Cc1nc(N2CCN(S(=O)(=O)c3ccc(Br)cc3)CC2)c2c(C)c(C)sc2n1`: the inhibition was 45%.

Take `Cc1ccc(C(=O)N/C(=C\c2ccc(-c3ccccc3[N+](=O)[O-])o2)C(=O)NCCCN(C)C)cc1`: the inhibition is 49.4%.

Consider `COc1ccc(NC(=O)CSc2ccc(-c3sc(C)nc3C)nn2)cc1OC`, for which the inhibition is 5.8%.

Take `COc1ccc(-n2c(C)cc(C(=O)COc3ccc(C)nc3[N+](=O)[O-])c2C)cc1`: the inhibition is -5.4%.

For `O=C(/C=C/c1cn(-c2ccccc2)nc1-c1cccnc1)N1CCCC1`, the inhibition was 50.2% (active).

`O=c1cc(CSc2nnc(COc3ccc(Cl)cc3)o2)c2ccccc2[nH]1`: the inhibition was 17.3%.

Consider `O=C(/C=C/c1cn(-c2ccccc2)nc1-c1cccnc1)c1ccco1`, for which the inhibition is -74.6%.

Turning to `O=C(CN1C(=O)NC2(CCCC2)C1=O)Nc1ccccc1C(F)(F)F`, the inhibition is 18.6%.

Consider `CCCOc1ccc(C(O)(CCC)CCN2CCCCC2)cc1` (centres undefined), for which the inhibition is 3.4%.

For the compound `COc1ccc(/C=N\Nc2ncc(F)c(N3CCOCC3)n2)cc1OC`, the inhibition was 3.5%.

`Cc1onc(-c2c(Cl)cccc2Cl)c1C(=O)NC(=S)N1CCOCC1`: the inhibition was 11.9%.

On to `CC(C)(C)c1cc(-c2n[nH]c(=S)n2-c2ccc(Cl)cc2)n[nH]1`, for which the inhibition is 6.2%.

For the compound `Cc1cc(-n2c(C)cc(C(=O)CSc3nc4ccccc4c(=O)n3Cc3ccco3)c2C)no1`, the inhibition was 18.1%.

Regarding `CCOc1ccccc1/C=N/Nc1ccccc1[N+](=O)[O-]`, the inhibition was -58%.

As for `COc1cccc(-c2nnc3sc(C4CCCCC4)nn23)c1`, the inhibition was 55.3% (active).

In the case of `CC(Oc1cc(C(F)(F)F)cc(C(F)(F)F)c1)C(=O)NC(N)=O` (centres undefined), the inhibition is 11.1%.

Consider `CCOCC(=O)Nc1cccc(Br)c1`, for which the inhibition was -5.5%.

Take `CC(C)(C)n1nnnc1C(c1ccncc1)N1CCN(c2ccc(O)cc2)CC1` (centres undefined): the inhibition was -4.7%.

In the case of `COc1cc(/C=C2\CC/C(=C\c3cc(OC)c(OC)c(OC)c3)C2=O)cc(OC)c1OC`, the inhibition is -18.8%.

For `CCN1C=CC(=C2C(=O)c3ccccc3C2=O)C=C1`, the inhibition is 54.1% (active).

In the case of `O=C(c1ccc(Cl)cc1)N1CCCCC(Sc2nnc(-c3ccc4c(c3)OCO4)o2)C1=O` (centres undefined), the inhibition is 29.1%.

Regarding `COc1ccc(S(=O)(=O)N2CCN(CC(O)COc3ccc(C#N)cc3)CC2)cc1OC` (centres undefined), the inhibition was 1.5%.

Take `Cc1cc(CN(C)C(=O)c2cc(COc3ccc4ncccc4c3)on2)on1`: the inhibition was 28.5%.

Turning to `COc1cccc(/C=N/Nc2ncnc(N)c2[N+](=O)[O-])c1OC`, the inhibition is -39.2%.

For `COc1ccc(Nc2cc(Sc3ccc(OC)cc3)ncn2)cc1`, the inhibition is 55.2% (active).

As for `O=S(=O)(Nc1cc(Sc2ncn[nH]2)c(O)c2ccccc12)c1ccccc1`, the inhibition is 19%.

Take `CCCCN1C=CC(=C2C(=O)c3ccccc3C2=O)C=C1`: the inhibition was 79.8% (active).

For `COc1cc(/C=C2\C(=N)N3N=C(S(C)(=O)=O)SC3=NC2=O)cc(OC)c1OCCOc1cccc(C)c1`, the inhibition was 25.9%.

As to `COc1ccc(/C=N/Nc2nnc(-c3ncc[nH]3)c3ccccc23)cc1`, the inhibition is -81.3%.

As to `C=CCSc1nc2sc(C)c(C)c2c(=O)[nH]1`, the inhibition was 7.9%.

Take `O=[N+]([O-])c1cccc(-c2cc(C(F)(F)F)n3nc(-c4ccccc4)cc3n2)c1`: the inhibition is 26.1%.

Consider `Cc1csc2c(NC3CCN(Cc4ccccc4)CC3)ncnc12`, for which the inhibition is 34.1%.

`Cc1csc2c(=O)sc(NC(=O)c3cccs3)nc12`: the inhibition was 25.6%.

Take `NC(=O)c1cnn(-c2cc(Oc3ccccc3)ncn2)c1N`: the inhibition is -54.7%.

In the case of `CC(=O)N[C@@H](C)c1nc2ccccc2n1CCCN1CCN(c2nc(-c3ccc(C)cc3)cs2)CC1`, the inhibition was 44.3%.

As for `CCOC(=O)C1CCN(C(=O)CS(=O)(=O)Cc2nc(-c3ccccc3Cl)oc2C)CC1`, the inhibition was 17.3%.

As for `COc1ccc(/C=N/NC(=O)CC#N)cc1Oc1nc(Cl)ncc1F`, the inhibition was -4%.

With `c1ccc(CNc2nc(NCc3ccccc3)c3ccccc3n2)cc1`, the inhibition was -4.4%.

Regarding `COc1ccc(-n2c(-c3ccc(Br)cc3)c[n+]3c2CCc2ccccc2-3)cc1`, the inhibition is 31.4%.

For the compound `CCC(CC)COC(=O)C1=C(C)NC(=O)NC1c1cc(OC)ccc1OC` (centres undefined), the inhibition is -2%.

On to `O=C(Nc1ccc(Cl)cc1)c1cc(Br)ccc1OCC(=O)N1CCOCC1`, for which the inhibition is 40%.

For the compound `COc1cc(S(=O)(=O)N2CCCCCC2)ccc1-n1cnnn1`, the inhibition was 7.9%.

`Fc1ccccc1CNc1ncnc2sccc12`: the inhibition is 56.7% (active).

As for `CCCCc1oc2ccccc2c1C(=O)c1cc(I)c(OCCN(CC)CC)c(I)c1`, the inhibition is 14.9%.

Turning to `COc1cc(SC)ccc1C(=O)Nc1nc(C)cs1`, the inhibition was 72.2% (active).

As to `CC(C)(C)N=C1NN=C(c2ccc(Cl)cc2)CS1`, the inhibition is -99%.

Regarding `COc1cc(SC)ccc1C(=O)Nc1nccs1`, the inhibition is -159%.

Turning to `CCOc1ccc(/C=C/C(=O)Nc2ccc3[nH]c(=O)[nH]c3c2)cc1`, the inhibition was 6.2%.

Regarding `Cc1c(OCC(=O)NC(Cc2ccc(Cl)cc2)C(=O)O)ccc2c3c(c(=O)oc12)CCCC3` (centres undefined), the inhibition was 7.1%.

Regarding `O=C1CCCN2N=C(SCC(=O)N3CCCCC3)SC2=N1`, the inhibition was 5.8%.

In the case of `Cc1csc(N/N=C/c2ccccn2)n1`, the inhibition is -60.9%.

With `C=C(C)COc1ccc2c(C)c(CC(=O)N3C[C@H]4C[C@@H](C3)c3cccc(=O)n3C4)c(=O)oc2c1`, the inhibition is 5%.

As for `CC(C)(C)CC(=O)Nc1ccccc1N1CCN(c2ccccc2)CC1`, the inhibition was -19.6%.

As for `CCn1c(=O)c(=O)[nH]c2cc(C(=O)NC(C)c3ccc(S(N)(=O)=O)cc3)ccc21` (centres undefined), the inhibition was -19.7%.

In the case of `Cc1ccc(OCC(=O)c2cc(C)n(C3CC3)c2C)c([N+](=O)[O-])n1`, the inhibition was 11.3%.

For the compound `Cc1cccc2sc(NC(=O)CSc3nnnn3C)nc12`, the inhibition was -7%.

As to `CC1=NNC(=O)C1C(c1ccccc1)C1C(=O)NN=C1C` (centres undefined), the inhibition was 20.3%.

Consider `O=C(O)c1ccc(/C=C2\CCCc3c2nc2ccccc2c3C(=O)O)cc1`, for which the inhibition is 8.2%.

Turning to `COc1ccc(/C=N/n2c(SC)nnc2-c2ccccc2)c(OC)c1OC`, the inhibition was -38.9%.

Regarding `COc1ccc(N2C(=O)NC3CC2(C)Oc2ccccc23)cc1` (centres undefined), the inhibition is 15.5%.

As for `CCCCc1c(C)c(C#N)c2nc3ccccc3n2c1Cl`, the inhibition is -34.2%.

On to `Cc1oc2c(c1C(=O)O)C(=O)c1ccccc1C2=O`, for which the inhibition was 19%.

With `O=C(NC1CCCCCC1)C(=S)NC1CCCCC1`, the inhibition was -56.5%.

With `COc1ccc(NS(=O)(=O)/C=C/c2ccccc2)cc1`, the inhibition is 17.1%.

In the case of `CC(C)(C)c1ccc(C(=O)Nc2ccc(NC(=O)C(=O)O)cc2)o1`, the inhibition is 9.4%.

Turning to `COc1ccc(-n2c(C)cc(C3=NNC(=NC4CC4)SC3)c2C)cc1`, the inhibition is -16.5%.
